# Test results: paper PMC7826789 (International Journal of Molecular Sciences, 2021)
# System: GSK3A
row,Compound,Kinases covered
1,COc1ccc(CSc2nnc(-c3ccc4ncsc4c3)o2)cc1C(F)(F)F [TPKI-91],GSK3A
2,COc1cccc(-n2ncc3c(N/N=C/c4ccncc4)ncnc32)c1 [GW784752X],GSK3A
3,O=C(Nc1n[nH]c2nc(-c3nccs3)c(Br)cc12)C1CCCC1 [SB-742609],GSK3A
4,CCC(NN(C)C)=C1C(=O)Nc2ccc(C(C)=O)cc21 [BI00036838],GSK3A

# System: GSK3B
row,Compound,Kinases covered
1,O=C(Nc1n[nH]c2nc(-c3ccc(O)cc3)c(Br)cc12)C1CC1 [SB-725317],GSK3B
2,COc1ccc(CSc2nnc(-c3ccc4ncsc4c3)o2)cc1C(F)(F)F [TPKI-91],GSK3B
3,COc1ccc2c(-c3ccnc(Nc4cccc(OC(F)(F)F)c4)n3)cnn2n1 [GW810372X],GSK3B
4,CCC(NN(C)C)=C1C(=O)Nc2ccc(C(C)=O)cc21 [BI00036838],GSK3B
5,Cc1nnc(-c2ccc3occ(-c4ccc(S(C)=O)cc4)c3c2)[nH]1 (stereo not drawn) [TPKI-85],GSK3B
6,COc1cc(C=NNc2ncnc3c2cnn3-c2ccccc2)ccc1O [GW513184X],GSK3B

# System: IGF1R
row,Compound,Kinases covered
1,CN(C)C/C=C/C(=O)Nc1ccc(C(=O)Nc2cccc(Nc3ncc(Cl)c(-c4c[nH]c5ccccc45)n3)c2)cc1 [THZ1],IGF1R
2,CCc1cc(Nc2nccc(-c3c(-c4ccc(OC)c(C(=O)Nc5c(F)cccc5F)c4)nc4ccccn34)n2)c(OC)cc1N1CCC(N2CCN(S(C)(=O)=O)CC2)CC1 [GSK1904529],IGF1R
3,COc1cc(N2CCN(C(C)C)CC2)ccc1Nc1nc(Nc2ccc(F)cc2C(=O)NC[C@@H](O)CO)c2cc[nH]c2n1 [GSK1392956A],IGF1R
4,CNC(=O)c1c(F)cccc1Nc1nc(Nc2cc3c(cc2OC)CCN3C(=O)CN(C)C)nc2[nH]ccc12 [GSK1838705],IGF1R
5,COc1cc(C)c(N(C)C(=O)CN(C)C)cc1Nc1nc(Nc2cccc(F)c2C(N)=O)c2cc[nH]c2n1 [GSK2219385],IGF1R
